Results from PubChem BioAssay.
Activity calls are given as the source filed them.

Tests used:
Albumin (Bos taurus) = Albumin (Bos taurus) (UniProt P02769); assay: compounds binding labelled BSA control protein – biochemical, small-molecule microarray, Alexa647 label, 635/667 nm fluorescence, artefact control for SMM control protein annotation, profiling panel (AID 1118); conditions: BSA-A647 binding, fluorescence 635 nm, higher = more signal;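 note: score merges 667 nm emission intensity and signal-to-noise per printed compound spot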
Chain of Albumin (Bos taurus) (P02769 whole entry, looked up): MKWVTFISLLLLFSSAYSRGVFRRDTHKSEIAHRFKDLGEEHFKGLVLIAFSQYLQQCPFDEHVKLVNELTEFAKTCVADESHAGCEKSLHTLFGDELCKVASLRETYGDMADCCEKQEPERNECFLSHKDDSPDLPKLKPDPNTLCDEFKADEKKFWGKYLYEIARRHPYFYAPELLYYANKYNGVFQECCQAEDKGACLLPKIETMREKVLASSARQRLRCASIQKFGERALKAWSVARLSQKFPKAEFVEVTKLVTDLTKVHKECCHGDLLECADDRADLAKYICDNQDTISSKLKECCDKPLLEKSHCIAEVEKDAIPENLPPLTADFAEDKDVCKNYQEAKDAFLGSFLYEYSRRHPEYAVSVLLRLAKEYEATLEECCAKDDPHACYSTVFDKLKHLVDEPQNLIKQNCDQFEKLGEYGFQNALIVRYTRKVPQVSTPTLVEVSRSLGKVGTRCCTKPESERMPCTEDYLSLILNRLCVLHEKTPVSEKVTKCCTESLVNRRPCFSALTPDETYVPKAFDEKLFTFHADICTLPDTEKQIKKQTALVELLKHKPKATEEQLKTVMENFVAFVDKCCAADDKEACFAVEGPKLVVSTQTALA

[1] = probe aXIP binding to arrayed compounds – biochemical, NeuroSMM set, 635/667 nm fluorescence, primary screen (AID 1119); conditions: small-molecule microarray, higher = more signal, called active from +8 up or from −8 down;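 note: probe is the protein aXip251-270 applied at 1 µg/mL to compound-printed slides; binding of probe to printed compounds measured as 667 nm fluorescence plus signal to noise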
[2] = probe aNOTCH3 binding on compound microarray – biochemical, small-molecule microarray, 635/667 nm fluorescence, primary screen (AID 1120); conditions: higher = more signal;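 note: probe is a biotin-tagged antibody raised against NOTCH3 rather than NOTCH3 protein; score merges spot fluorescence near 667 nm with spot signal to noise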
[3] = probe aNOTCH2 binding on compound microarray – biochemical, small-molecule microarray, 635/667 nm fluorescence, primary screen (AID 1121); conditions: higher = more signal;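 note: score merges feature fluorescence read at 667 nm with its signal to noise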
[4] = biological target: Carbonic anhydrase 2 (Homo sapiens) (UniProt P00918); assay: compounds binding carbonic anhydrase 2 – biochemical, small-molecule microarray, Alexa647-labelled CAII, profiling panel (AID 1122); conditions: CAII-A647 binding fluorescence, higher = more signal
[5] = COS7 lysate on small-molecule microarray, probe aHis, 635 nm (AID 1123); conditions: COS7 cell lysate, fluorescence, higher = more signal;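 note: z-score combines 667nm fluorescence intensity with signal-to-noise per printed compound spot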
[6] = probe aLAP1 signal on lysate-treated microarray – cell lysate, small-molecule microarray, COS7 lysate, primary screen (AID 1124); conditions: probe aLAP1, fluorescence, higher = more signal;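 note: lysate comes from COS7 cells expressing LAP1 and is applied at 0.3 µg/mL; score merges spot fluorescence near 667 nm with signal-to-noise over triplicate slides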
Sam68 (KHDRBS1) = assay: compounds binding KHDRBS1 protein – biochemical, small-molecule microarray, 635 nm fluorescence, primary screen (AID 1125); conditions: higher = more signal;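 note: score merges 667 nm channel intensity with signal to noise over triplicate slides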
[7] = test system: Chordin-like protein 2 (CHRDL2); assay: compounds binding chordin-like 2 – biochemical, small-molecule microarray, 635 nm fluorescence, primary screen (AID 1126); conditions: fluorescence 635 nm, higher = more signal;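 note: printed compound slides probed with Chrdl2 protein at 4 µg/mL for 1 h at 4 C; score merges 667 nm emission intensity with signal to noise over three replicate slides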
[8] = biological target: Concanavalin-A (Canavalia ensiformis) (UniProt P02866); assay: compounds binding concanavalin A lectin – biochemical, small-molecule microarray, Alexa647 label, 635 nm, artefact control for SMM control protein annotation, primary screen (AID 1127); conditions: ConA-A647 binding fluorescence, higher = more signal;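 note: z combines 667 nm emission intensity with signal-to-noise across three replicate slides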
Chain of Concanavalin-A (Canavalia ensiformis) (P02866 whole entry, looked up): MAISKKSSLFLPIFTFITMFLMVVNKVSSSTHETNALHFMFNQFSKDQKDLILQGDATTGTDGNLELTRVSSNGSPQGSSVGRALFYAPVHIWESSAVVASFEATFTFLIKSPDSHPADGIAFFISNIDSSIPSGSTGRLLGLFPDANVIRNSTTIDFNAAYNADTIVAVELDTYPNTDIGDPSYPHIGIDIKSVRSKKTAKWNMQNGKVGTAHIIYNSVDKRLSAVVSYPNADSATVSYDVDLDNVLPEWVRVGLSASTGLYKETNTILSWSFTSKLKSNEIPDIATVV

Compound	composite z-score (Albumin (Bos taurus))	composite Z-score [1]	composite z-score [2]	composite z-score [3]	composite z-score [4]	composite z-score [5]	composite z-score [6]	composite z-score (Sam68 (KHDRBS1))	composite z-score [7]	composite z-score [8]
CON=C1[C@H]2CCn3c(=O)n(-c4ccccc4)c(=O)n3[C@H]2[C@H](O)[C@@H]2O[C@H]12	0.103	0.119 (inactive)	-0.0006	-0.121	0.0479	-0.364	0.0879	0.689	0.501	0.217
O=C1C=C[C@@H](O)[C@@H]2[C@@H]3C(=O)N(C[C@@H]4CCCO4)C(=O)[C@@H]3CC[C@@H]12	0.0654	0.681 (inactive)	-0.125	-0.112	-0.121	-0.17	0.421	0.258	0.458	0.332
O=C1[C@H]2[C@H]3[C@H](O)[C@H](O)CC(=NO[C@@H]4O[C@H](CO)[C@@H](O)[C@H](O)[C@H]4O)[C@H]3CC[C@H]2C(=O)N1c1cccc(Oc2ccccc2)c1	-0.0534	0.189 (inactive)	-0.118	-0.133	-0.0707	0.305	0.105	0.88	0.48	0.264
COC(=O)CC=C[C@@H](C)[C@@H]1C=C[C@H](O)[C@@H](CO)O1	0.0642	0.0543 (inactive)	-0.364	-0.0717	-0.184	0.189	-0.171	-0.111	0.951	-0.379
COC(=O)CC=C[C@@H](C)[C@@H](C=NO[C@@H](C)c1cc(-c2c(C)cc(C)cc2C)no1)NS(=O)(=O)c1ccc(C)cc1	-0.356	-0.136 (inactive)	-0.197	-0.115	-0.6	-0.238	-0.565	-0.723	-0.674	-0.985
COC(=O)[C@@H]1CC[C@@H](C)[C@H](c2ccc(Br)cc2)N1	-0.0822	0.644 (inactive)	-0.0111	-0.0165	-0.203	0.0852	-0.117	-0.8	0.202	0.0592
CO[C@@H]1C=CCC(=O)N[C@@H](C)C(=O)OC[C@@H](OC)[C@H](C)CCCC(=O)OC[C@H]1C	-0.555	-0.31 (inactive)	0.0854	-0.208	-1.01	-1.96	0.173	-0.248	1.53	-0.997
C#CCCCON=C1[C@H]2CCn3c(=O)n(C)c(=O)n3[C@H]2[C@H](O)[C@@H]2O[C@H]12	-0.213	-0.496 (inactive)	-0.0304	-0.169	-0.053	0.0971	0.723	0.406	0.833	0.543
Cc1ccc(S(=O)(=O)n2c3ccccc3c3nnc(C(=O)c4ccccc4)nc32)cc1	-0.563	0.0578 (inactive)	0.12	0.012	-0.141	-0.111	0.246	-0.472	0.261	0.0083
C[C@H]1CC[C@H]2C(=O)O[C@H](COc3ccc(C(C)(C)C)cc3)CN2[C@@H]1c1ccc(Br)cc1	0.513	1.48 (inactive)	-0.0435	-0.123	-0.232	0.263	0.253	0.421	-0.0816	1.09
C=CC[C@@H]1C=C[C@H](ON=C(C)CCC(=O)OC[C@H]2O[C@H](C#Cc3ccccc3)C=C[C@@H]2Oc2ccc(C)cc2)[C@@H](CO)O1	0.791	0.153 (inactive)	-0.0898	-0.101	0.286	1.23	0.441	1.29	0.126	1.13
C=CC[C@@H]1C=C[C@H](ON=C2[C@H]3CCn4c(=O)n(-c5ccccc5)c(=O)n4[C@H]3[C@H](O)[C@@H]3O[C@H]23)[C@@H](CO)O1	0.127	-0.227 (inactive)	-0.172	-0.101	0.256	-0.143	-0.208	-0.862	0.564	0.535
COC(=O)CC=C[C@@H](C)[C@@H](C=NO[C@H](C)c1cn([C@H](CO)Cc2ccccc2)nn1)OC	0.113	0.215 (inactive)	0.118	-0.118	-0.16	0.188	0.456	0.804	0.944	0.254
O=C1C[C@@H](O)[C@@H](O)[C@@H]2[C@@H]3C(=O)N(c4cccc(Oc5ccccc5)c4)C(=O)[C@@H]3CC[C@H]12	0.332	0.454 (inactive)	-0.085	-0.137	-0.0963	0.104	0.183	0.21	0.455	0.505
COc1ccc(O[C@H]2C=C[C@@H](c3ccccc3)O[C@@H]2CON=C(C)C)cc1	0.0254	0.537 (inactive)	0.201	-0.0548	0.153	0.136	-0.0187	-1.05	0.0435	0.0731
CCOC(=O)[C@H](CC(C)C)NC(=O)CCC1CC(OC(=O)NCCc2ccc(F)cc2)CC2(CCCC(COC(=O)NCCc3ccccc3OC)O2)O1 (stereo not given in full)	0.788	0.0516 (inactive)	-0.0647	-0.0781	0.56	0.907	0.419	1.29	0.337	1.09
COCCNC(=O)OCC1CCCC2(CC(OC(=O)NCc3ccc4c(c3)OCO4)CC(CCC(=O)N[C@@H](C)C(=O)OC)O2)O1 (stereo not given in full)	0.0746	0.161 (inactive)	-0.0164	-0.0666	0.234	0.678	-0.0692	1.3	0.454	1.02
CCN1C(=O)[C@H]2[C@H]3[C@H](O)[C@H](O)CC(=NO[C@@H](C)c4cn([C@H](CO)Cc5ccccc5)nn4)[C@@H]3CC[C@H]2C1=O	0.233	0.299 (inactive)	-0.0581	-0.184	0.556	0.875	0.547	1.28	0.399	0.941
COC(=O)CC=C[C@@H](C)[C@@H](C=NOC(C)CN1CCCc2nc(C)c(C)cc21)OC (stereo not given in full)	0.0374	0.0236 (inactive)	0.0833	-0.176	-0.0864	0.132	-0.201	0.263	0.377	0.458
CCOC(=O)C1=NO[C@@]2(C=C(Br)C3(OCCCO3)[C@H]3O[C@H]32)C1	-1.04	0.44 (inactive)	0.0962	-0.14	0.486	0.336	-0.145	-0.268	1.52	0.313
O=C(NN=C1C[C@@H](O)[C@@H](O)[C@@H]2[C@@H]3C(=O)N(C4CCCCC4)C(=O)[C@@H]3CC[C@@H]12)OCc1ccccc1	0.566	-0.243 (inactive)	-0.0873	-0.258	-0.129	-0.107	1.74	-0.881	0.425	0.457
C[C@@H](ON=C1[C@H]2CCn3c(=O)n(-c4ccccc4)c(=O)n3[C@H]2[C@H](O)[C@@H]2O[C@H]12)c1cn([C@@H]2COC[C@H]2O)nn1	-0.244	-0.419 (inactive)	0.0159	-0.0938	0.134	-0.282	0.211	0.509	0.534	0.459
CC(CCN1CCCCc2nc(C)c(C)cc21)=NO[C@H](C)c1cn([C@H](CO)Cc2ccccc2)nn1	0.583	0.26 (inactive)	-0.0076	-0.135	-0.274	0.558	-0.129	0.321	1.32	0.0631
CCOC(=O)[C@H](Cc1ccccc1)NC(=O)CCC1CC(OC(=O)NCCc2ccc(F)cc2)CC2(CCCC(COC(=O)NCCCN3CCCC3=O)O2)O1 (stereo not given in full)	0.468	0.0773 (inactive)	0.0479	-0.078	0.0851	0.776	0.129	1.29	0.294	1.1
C#CCCCON=C1C[C@@H](O)[C@@H](O)[C@@H]2[C@@H]3C(=O)N(Cc4ccccc4)C(=O)[C@@H]3CC[C@@H]12	0.745	0.23 (inactive)	-0.03	-0.178	-0.103	-0.0919	-0.0209	-0.492	0.0362	-0.324
COC(=O)CC=C[C@@H](C)[C@@H](C=NO[C@@H](C)c1cn([C@H](CO)Cc2ccccc2)nn1)OC	0.943	-0.452 (inactive)	-0.0069	-0.103	-0.225	-0.274	0.137	0.695	0.664	-0.61
CO[C@@H]1C=CCC(=O)N2CCC[C@H]2C(=O)OC[C@@H](C)C(=O)OC[C@H]1C	-0.709	1.36 (inactive)	0.138	-0.0109	-0.31	-0.0865	-0.176	0.465	1.05	-1.08
COc1cccc([C@H]2Oc3ccc(OC)cc3C(=NO[C@@H]3O[C@H](COC(C)=O)[C@@H](OC(C)=O)[C@H](OC(C)=O)[C@H]3OC(C)=O)[C@@H]2O)c1	0.0351	1.25 (inactive)	-0.0598	-0.141	-0.403	0.1	0.474	0.153	-0.0174	-0.143
CCc1cc2c(nc1CC)CCN(CCC(C)=NO[C@H](C)c1cn([C@@H]3COC[C@H]3O)nn1)C2	-0.559	0.577 (inactive)	-0.005	-0.0554	0.202	-0.394	0.111	0.325	0.61	-0.178
C[n+]1ccc(-c2ccc(CO)cc2)cc1	-0.619	2.7 (inactive)	-0.0377	-0.157	0.68	-0.702	0.372	0.364	1.54	1.11
